Bioassay records from PubChem.
Hits are enriched below; roughly 12% of the tested compounds scored in any of these assays.
Sfp inh: inhibitors of Bacillus subtilis Sfp phosphopantetheinyl transferase | 310,000 tested, 3.5% active | Biochemical Sfp PPTase activity, qHTS | Q9F4F7 | AID 1490 | Potency, µM, actives largely listed as inhibitors;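 note: the enzyme is Sfp with the accession as filed and its product quenches rhodamine fluorescence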
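Sfp 15 nM + cpd, 15 min RT; start w/ rhodamine-CoA 5 uM, BHQ-2-YbbR 12.5 uM (final); 50 mM Hepes pH 7.6, 10 mM MgCl2, 0.01% NP-40, 0.01% BSA; read 525/598 nm at 0 and 30 min.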
L3MBTL1 block: blocks human L3MBTL1; Q9Y468; 230,000 tested, 0.66% active; Potency, µM (series often up to 57.1 µM), actives largely listed as inhibitors; AlphaScreen L3MBTL1–H3K9me1 peptide binding; note: nearly all actives have a fitted effect of over 60% in size
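Read-out is AlphaScreen signal from streptavidin donor and nickel chelate acceptor beads (10 ug/mL final each) bridging L3MBTL1 (50 nM) and biotinylated K9-monomethylated H3(1-15) peptide (75 nM), after 30 min compound exposure at room temperature.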
G9a inh-1: blocks human histone lysine methyltransferase G9a; Q96KQ7; G9a H3K9 monomethylation, AlphaScreen, 2 h; Potency, µM (doses to about 102 µM), hits mostly inhibitors; 350,000 tested, 8.8% active; AID 504332; note: nearly all actives have a fitted effect of over 75% in size
Target sequence (Q96KQ7 913-1193 limits assumed): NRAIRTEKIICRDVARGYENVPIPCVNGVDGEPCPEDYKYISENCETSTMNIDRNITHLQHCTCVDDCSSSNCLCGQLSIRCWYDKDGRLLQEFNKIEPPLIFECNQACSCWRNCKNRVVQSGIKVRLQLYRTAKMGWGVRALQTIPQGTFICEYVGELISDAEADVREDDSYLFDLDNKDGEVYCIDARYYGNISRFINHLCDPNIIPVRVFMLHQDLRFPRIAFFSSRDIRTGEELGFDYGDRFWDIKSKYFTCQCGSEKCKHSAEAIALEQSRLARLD
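Readings reflect AlphaScreen signal from monomethyl-H3K9 antibody detection. HMT at 20 nM; substrate b-H3K9 500 nM; cofactor SAM 20 uM; 2 h RT reaction; compounds tested as titrations in qHTS with 15 min preincubation.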
JMJD2A Tudor: JMJD2A Tudor domain (human) inhibition. O75164. AlphaScreen JMJD2A-Tudor / H3K4me3 peptide binding. Potency, µM (series often up to 114 µM), actives largely listed as inhibitors. 390,000 tested, 4.4% active. AID 504339; note: nearly all actives have a fitted effect of over 50% in size
HP1b chromo inh: inhibitors of HP1-beta chromodomain binding to methylated histone tails; 390,000 tested, 0.56% active; Potency, µM (titrated, usually from 114 µM), hits mostly inhibitors; AlphaScreen HP1-beta / biotin-H3K9me3 peptide binding; AID 540317; P83916; note: nearly all actives have a fitted effect of over 70% in size
Target sequence (P83916 whole entry, looked up): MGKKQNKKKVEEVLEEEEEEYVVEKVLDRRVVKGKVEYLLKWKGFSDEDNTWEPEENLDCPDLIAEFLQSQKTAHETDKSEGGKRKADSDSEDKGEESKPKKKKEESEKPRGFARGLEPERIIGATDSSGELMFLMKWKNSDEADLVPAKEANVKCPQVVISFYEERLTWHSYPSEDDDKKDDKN
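HP1-beta protein (50 nM final) preincubated 30 min at room temperature with biotinylated H3(1-18)K9me3 peptide (50 nM) in PBS pH 7.4, 0.01% Tween-20, then compound added for 30 min. AlphaScreen streptavidin donor/nickel chelate acceptor beads (10 ug/mL final), 30 min dark, luminescence read.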
BAZ2B block: BAZ2B (human) inhibition; Q9UIF8; AlphaScreen BAZ2B-H3K14Ac peptide displacement; Potency, µM (highest dose often 114 µM), hits mostly inhibitors; 360,000 tested, 4.4% active; AID 504333; note: nearly all actives have a fitted effect of over 60% in size
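In this displacement format the biotinylated H3(5-23) peptide acetylated at Lys14 serves as ligand at 50 nM, with BAZ2B at 50 nM in PBS pH 7.4 containing 0.01% Tween-20. Donor and acceptor beads are 10 ug/mL final.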
G9a inh-2: confirmation of human histone methyltransferase G9a inhibitors; shares compounds with JMJD2A Tudor; G9a H3K9 monomethylation, AlphaScreen, 2 h; Potency, µM, hits mostly inhibitors; 370 tested, 89% active; AID 588344; note: nearly all actives have a fitted effect of over 65% in size
RGS4 inh: inhibits human RGS4, hit validation. 25 tested, 80% active. shares compounds with JMJD2A Tudor. Potency, µM, hits mostly inhibitors. RGS4 GAP activity, Transcreener GDP fluorescence polarization
Target sequence (P49798 whole entry, looked up): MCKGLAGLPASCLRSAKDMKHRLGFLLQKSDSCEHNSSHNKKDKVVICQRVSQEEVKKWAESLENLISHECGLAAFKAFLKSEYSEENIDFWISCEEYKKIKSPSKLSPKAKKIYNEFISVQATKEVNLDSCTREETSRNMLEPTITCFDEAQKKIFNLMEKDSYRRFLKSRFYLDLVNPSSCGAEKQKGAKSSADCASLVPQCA
Numbers stand for hits; - = inactive; ? = inconclusive; . = no result given; [ ] = another dose, or the depositor's remark. Calls come from the whole dose curve; as a rule, active = well fitted curve in the direction sought with a large enough effect; inconclusive = small, poorly fitted or top-dose-only effect, or another doubt; inactive = no such curve, though single readings can be large; an effect the other way counts as inactive or inconclusive.

SMILES	Sfp inh	L3MBTL1 block	G9a inh-1	JMJD2A Tudor	HP1b chromo inh	BAZ2B block	G9a inh-2	others
O=C(CNC(=O)c1ccc(Br)o1)Nc1ccc(N2CCCCCC2)cc1	.	?	2.2µM	?	-	?	1
Cc1ccc(S(=O)(=O)N(C)C)cc1NC(=O)COC(=O)C1CCN(S(=O)(=O)c2cccs2)CC1	.	-	-	-	-	-	.
CCN(C(=O)CN1C(=O)COc2ccc(S(=O)(=O)N3CCOCC3)cc21)c1cccc(C)c1	.	.	-	-	-	-	.
CCCn1c2ccccc2c2cnn(CC(=O)NCCc3ccc(S(N)(=O)=O)cc3)c(=O)c21	.	.	-	-	-	-	.
c1ccc(-n2nnnc2SCc2cn3ccccc3n2)cc1	-	.	?	-	-	?	28
O=C(Nc1ccc(N2CCCC2)cc1)c1ccccc1F	?	-	1.8µM	?	-	?	2.8
COc1ccc2[nH]cc(CCNc3ncnc4ccc(-c5ccoc5)cc34)c2c1	-	.	-[0.501 µM]	.	.	.	.	RGS4 inh=?
CN(C)c1ccc(Nc2nc(-c3cccnc3)cs2)cc1	-	-	?	-	-	?	0.5
Oc1ccc(NCc2ccccc2OCc2ccccc2Cl)cc1	.	.	?	?	-	25µM	11
COc1cc2c(NC3CCN(C)CC3)nc(N3CCCN(C)CC3)nc2cc1OCCCCCN	.	.	.	.	.	.	.	RGS4 inh=?
CCn1c(CSc2nc3ccccc3s2)nnc1SCC(=O)c1ccc(Cl)cc1	-	.	?	?	-	-	.
COc1cccc(C(=O)Nc2ccc(N(C)C)cc2)c1OC	-	.	?	56µM	?	50µM	7.1
Cc1ccc(-c2nc3ccccn3c2Nc2ccc3c(c2)OCO3)o1	.	.	7.9µM	50µM	?	35µM	.	RGS4 inh=?
Cc1cccc(NC(c2ccc(C)s2)c2ccc3ccc(C)nc3c2O)n1 (stereo not given)	-	-	1.8µM	-	-	-	0.4
CS(=O)(=O)N1CCc2cc(C(=O)NCc3ccccc3)ccc21	.	.	-	-	-	-	.
COc1cc(Cl)c(C)cc1NC(=O)CCCN1C(=O)C(c2ccccc2)Oc2cccnc21 (stereo not given)	.	.	-	-	-	-	.
CCOC(=O)Nc1ccc2c(c1)OCO2	-	-	-[12.7 µM]	-	-	-	.
Cn1nnc(NC(=S)NC(=O)c2cccs2)n1	-	-	0.79µM	3.2µM	-	?	7.1
O=C(COc1ccc(Cl)cc1)Nc1sc2c(c1C(=O)Nc1cccc(Cl)c1)CCCC2	.	.	1.8µM	71µM	?	?	3.6
Cn1nc(C(=O)Nc2nc(-c3ccccn3)cs2)c2ccccc2c1=O	.	-	4.5µM	22µM	?	18µM	.	RGS4 inh=11
Nc1c(N=Nc2ccccc2F)c(=O)[nH]n1-c1ccccc1	-	-	-	?	-	?	.
Cc1cccc(N=Nc2c(C)[nH]n(C(N)=S)c2=O)c1C	-	-	?	.	.	?	.
COc1ccc(Cl)cc1NC(=O)c1c(NCc2cccs2)sc2c1CCCC2	.	.	1.4µM	?	-	-	4.1
O=C(NCCc1cn2ccsc2n1)C1CCCCC1	-	-	-	-	-	-	.
O=C(Nc1ccc(F)cc1)N1CCOCC1	-	.	-[2.33 µM]	-	-	-	.
SMILES	Sfp inh	L3MBTL1 block	G9a inh-1	JMJD2A Tudor	HP1b chromo inh	BAZ2B block	G9a inh-2	others
COc1ccc(NC(=O)CN2CCc3ccccc3C2)cc1S(=O)(=O)N1CCOCC1	-	-	-	-	-	-	.
Cc1ccc(S(=O)(=O)Nc2cccc(NC(=O)CN3CCCCC3)c2)cc1	-	.	?	?	?	?	2.8
COc1ccccc1NC(=S)NCCSc1ccc(Cl)cc1	-	-	-	-	-	-	.
CCN1CCN(c2ccc(NC(=O)c3cc4ccccc4cc3OC)cc2C)CC1	.	-	?	-	-	-	3.2
O=C(Cc1nnc(CNC(=O)c2ccccc2)s1)Nc1ccc(C(F)(F)F)cc1Cl	.	.	.	-	.	.	.
N#CCOc1ccc2oc(-c3ccco3)cc(=O)c2c1	-	.	-	.	.	-	.
CCN(CC)c1ccc(Nc2nc(-c3cccnc3)cs2)cc1	-	.	0.89µM	13µM	40µM	20µM	5
O=C(CSc1ncn[nH]1)Nc1nc(-c2ccccc2)cs1	-	.	?	-	-	-	.
CCn1c(CSc2nc3ccccc3s2)nnc1SCC(=O)c1ccc(O)c(O)c1	-	.	0.79µM	45µM	-	35µM	1.4
O=C(Nc1ccc(N2CCCC2)cc1)c1cccc(-c2cc3ccccc3oc2=O)c1	16µM	-	1.6µM	28µM	8.9µM	?	1.1
Cc1sc(N)nc1-c1cccs1	-	-	?	-	-	-	.
Cc1ccc2nc(N)[nH]c(=O)c2c1Sc1ccncc1	-	.	?	.	.	.	11
CC(Oc1ccc(C(C)(C)C)cc1)C(=O)NC1CC(C)(C)NC(C)(C)C1 (stereo not given)	-	.	.	-	-	-	.
CCOC(=O)c1[nH]c2ccccc2c1NC(=O)c1cc(OC)cc(OC)c1	.	.	-	-	-	-	.
COc1ccc(NC(=O)C2CC(=O)n3cnnc3S2)cc1 (stereo not given)	56µM	.	?	11µM	-	-	0.18
CC(=O)Nc1ccc(N2CCCC2)cc1	40µM	.	?	-	-	-	6.3
O=C(CSc1nc2ccccc2c(=O)n1Cc1ccc(Cl)cc1)NCc1cccs1	-	-	-	-	-	-	.
CCCn1c(=O)c2sccc2n2c(CCCC(=O)N3CCN(c4ccccc4)CC3)nnc12	.	.	-	-	-	-	.
O=C(CSc1cn[nH]n1)Nc1cccc(C(=O)O)c1	35µM	.	0.71µM	8.9µM	18µM	-	1.3
O=S(=O)(NCc1nc2cccnc2n1Cc1ccccc1Cl)c1ccc(F)c(Cl)c1	.	.	-	-	-	-	.
COc1c(Cl)cc(Cl)cc1/C=C(\C#N)c1nc2ccccc2[nH]1	.	.	-	-	-	-	.
COc1ccc(N2CCN(Cc3nc(-c4ccc(Cl)cc4Cl)no3)CC2)cc1	-	?	2.2µM	25µM	?	35µM	4.5
COc1ccccc1NC(=O)CSC1=Nc2ccccc2C2=NC(CCC(=O)NCc3ccco3)C(=O)N12 (stereo not given)	.	.	-	-	-	-	.
CCOc1ccc(NC(=O)c2c(NCc3cccnc3)sc3c2CCCC3)cc1	.	.	2.8µM	22µM	-	-	1.6
COc1cc(C(=O)Nc2nnc(S(=O)(=O)N(C)c3ccccc3)s2)cc(OC)c1OC	.	.	-	-	-	-	.
CC(=O)Oc1cc(C)c(OC(C)=O)c2ccccc12	-	.	-	.	.	.	.
